From the supplement of paper PMC11732987, “Enantioselective OTUD7B fragment discovery through chemoproteomics screening and high-throughput optimisation” (Communications Chemistry, 2025)

Legend:
Test in all cases: log2 ratio of Biotin-Ahx-Ub-VS probe labelling (fragment/DMSO); higher = less target engagement (more negative = stronger competition), active = hit call of the paper (q ≤ 0.05, log2 ratio ≤ -1)
Conditions in all cases: compound concentration: 200 uM; treatment time: 3 h
USP42 = target: T1, USP42 (UniProt Q9H9J4)
T1 sequence (whole entry): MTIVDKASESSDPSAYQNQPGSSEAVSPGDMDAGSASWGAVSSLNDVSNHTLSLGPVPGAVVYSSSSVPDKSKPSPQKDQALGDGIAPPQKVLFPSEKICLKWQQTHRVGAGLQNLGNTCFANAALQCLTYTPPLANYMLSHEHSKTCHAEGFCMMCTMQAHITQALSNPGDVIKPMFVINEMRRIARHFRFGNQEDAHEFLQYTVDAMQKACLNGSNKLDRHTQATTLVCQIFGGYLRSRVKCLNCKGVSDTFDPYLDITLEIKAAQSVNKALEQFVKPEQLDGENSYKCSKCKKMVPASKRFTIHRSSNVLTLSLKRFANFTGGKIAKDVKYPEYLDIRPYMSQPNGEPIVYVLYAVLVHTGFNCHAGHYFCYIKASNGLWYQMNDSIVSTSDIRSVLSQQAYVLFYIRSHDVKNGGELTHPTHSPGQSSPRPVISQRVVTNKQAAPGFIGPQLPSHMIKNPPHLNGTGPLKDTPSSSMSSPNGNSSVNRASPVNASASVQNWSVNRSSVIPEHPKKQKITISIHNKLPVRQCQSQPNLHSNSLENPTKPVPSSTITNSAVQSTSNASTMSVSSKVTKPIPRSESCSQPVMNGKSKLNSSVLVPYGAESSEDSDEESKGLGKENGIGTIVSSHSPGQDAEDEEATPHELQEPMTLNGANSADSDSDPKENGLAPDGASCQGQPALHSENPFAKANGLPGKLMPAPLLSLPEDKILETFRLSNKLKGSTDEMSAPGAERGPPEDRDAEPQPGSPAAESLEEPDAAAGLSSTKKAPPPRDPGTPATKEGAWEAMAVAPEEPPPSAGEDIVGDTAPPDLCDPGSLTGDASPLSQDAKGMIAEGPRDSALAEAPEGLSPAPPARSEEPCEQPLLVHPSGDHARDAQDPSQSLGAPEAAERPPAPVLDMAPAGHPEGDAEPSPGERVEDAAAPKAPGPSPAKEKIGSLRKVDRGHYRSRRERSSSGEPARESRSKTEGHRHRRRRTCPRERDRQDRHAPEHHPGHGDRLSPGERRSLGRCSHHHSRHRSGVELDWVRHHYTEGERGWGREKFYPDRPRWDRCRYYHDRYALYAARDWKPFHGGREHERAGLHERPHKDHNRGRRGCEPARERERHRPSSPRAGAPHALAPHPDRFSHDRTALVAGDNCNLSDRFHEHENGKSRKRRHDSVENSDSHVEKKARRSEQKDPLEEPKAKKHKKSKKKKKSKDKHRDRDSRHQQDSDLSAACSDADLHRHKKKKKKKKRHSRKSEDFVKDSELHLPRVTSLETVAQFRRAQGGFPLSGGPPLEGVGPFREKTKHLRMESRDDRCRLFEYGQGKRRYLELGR
Outline: (§1)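 Using Biotin-Ahx-Ub-VS at 0.5 µM final for 1 h, DUBs were labelled in HEK293T lysate (495 µg per sample) that had first been treated in triplicate with fragment at 200 µM or vehicle for 3 h. NeutrAvidin enrichment, LysC and trypsin digestion and diaPASEF LC-MS/MS followed. Spectronaut label-free quantities were global-median-normalised. Values are average log2 fragment/vehicle ratios by unpaired t-test, using proteins with ≥2 unique peptides.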

USP46 = USP46 (UniProt P62068)
Outline: as §1

USP47 = target: T2, USP47 (UniProt Q96K76)
T2 sequence (whole entry): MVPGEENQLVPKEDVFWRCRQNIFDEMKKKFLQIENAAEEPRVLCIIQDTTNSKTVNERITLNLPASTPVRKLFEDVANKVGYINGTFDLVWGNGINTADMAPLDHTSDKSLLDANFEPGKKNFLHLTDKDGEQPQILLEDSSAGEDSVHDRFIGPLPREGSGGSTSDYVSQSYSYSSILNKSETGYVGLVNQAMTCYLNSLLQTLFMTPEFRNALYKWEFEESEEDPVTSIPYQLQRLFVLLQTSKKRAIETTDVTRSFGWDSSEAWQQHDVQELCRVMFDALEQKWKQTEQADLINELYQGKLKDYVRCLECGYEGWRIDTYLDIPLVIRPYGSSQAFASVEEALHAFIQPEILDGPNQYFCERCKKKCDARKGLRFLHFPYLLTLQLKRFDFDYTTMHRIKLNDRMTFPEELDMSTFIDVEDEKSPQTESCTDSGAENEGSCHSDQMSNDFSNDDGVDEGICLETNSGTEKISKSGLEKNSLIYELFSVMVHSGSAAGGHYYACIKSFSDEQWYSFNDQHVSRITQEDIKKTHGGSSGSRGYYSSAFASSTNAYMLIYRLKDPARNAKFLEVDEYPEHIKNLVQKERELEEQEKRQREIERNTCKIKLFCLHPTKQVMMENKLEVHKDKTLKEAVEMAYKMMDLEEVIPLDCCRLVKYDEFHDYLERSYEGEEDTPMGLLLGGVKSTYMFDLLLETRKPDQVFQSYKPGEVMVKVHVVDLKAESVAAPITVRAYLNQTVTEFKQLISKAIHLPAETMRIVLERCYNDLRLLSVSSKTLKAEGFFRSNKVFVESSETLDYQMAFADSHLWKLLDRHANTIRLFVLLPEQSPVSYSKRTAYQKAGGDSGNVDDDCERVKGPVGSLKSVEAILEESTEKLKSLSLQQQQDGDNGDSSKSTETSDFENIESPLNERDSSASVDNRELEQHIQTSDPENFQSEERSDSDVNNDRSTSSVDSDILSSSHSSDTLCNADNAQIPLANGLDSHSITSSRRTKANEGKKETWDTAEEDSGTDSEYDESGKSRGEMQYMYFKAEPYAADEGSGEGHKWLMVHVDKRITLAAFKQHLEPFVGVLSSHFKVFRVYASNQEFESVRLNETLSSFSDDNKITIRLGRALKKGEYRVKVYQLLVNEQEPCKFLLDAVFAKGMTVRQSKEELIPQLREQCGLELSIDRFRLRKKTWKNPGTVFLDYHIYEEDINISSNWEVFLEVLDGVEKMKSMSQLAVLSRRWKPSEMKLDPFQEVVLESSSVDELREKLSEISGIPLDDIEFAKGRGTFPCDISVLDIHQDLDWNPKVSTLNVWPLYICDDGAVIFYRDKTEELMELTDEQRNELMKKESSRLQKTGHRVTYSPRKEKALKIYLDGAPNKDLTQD
Outline: as §1

USP48 = target: T3, USP48 (UniProt Q86UV5)
T3 sequence (whole entry): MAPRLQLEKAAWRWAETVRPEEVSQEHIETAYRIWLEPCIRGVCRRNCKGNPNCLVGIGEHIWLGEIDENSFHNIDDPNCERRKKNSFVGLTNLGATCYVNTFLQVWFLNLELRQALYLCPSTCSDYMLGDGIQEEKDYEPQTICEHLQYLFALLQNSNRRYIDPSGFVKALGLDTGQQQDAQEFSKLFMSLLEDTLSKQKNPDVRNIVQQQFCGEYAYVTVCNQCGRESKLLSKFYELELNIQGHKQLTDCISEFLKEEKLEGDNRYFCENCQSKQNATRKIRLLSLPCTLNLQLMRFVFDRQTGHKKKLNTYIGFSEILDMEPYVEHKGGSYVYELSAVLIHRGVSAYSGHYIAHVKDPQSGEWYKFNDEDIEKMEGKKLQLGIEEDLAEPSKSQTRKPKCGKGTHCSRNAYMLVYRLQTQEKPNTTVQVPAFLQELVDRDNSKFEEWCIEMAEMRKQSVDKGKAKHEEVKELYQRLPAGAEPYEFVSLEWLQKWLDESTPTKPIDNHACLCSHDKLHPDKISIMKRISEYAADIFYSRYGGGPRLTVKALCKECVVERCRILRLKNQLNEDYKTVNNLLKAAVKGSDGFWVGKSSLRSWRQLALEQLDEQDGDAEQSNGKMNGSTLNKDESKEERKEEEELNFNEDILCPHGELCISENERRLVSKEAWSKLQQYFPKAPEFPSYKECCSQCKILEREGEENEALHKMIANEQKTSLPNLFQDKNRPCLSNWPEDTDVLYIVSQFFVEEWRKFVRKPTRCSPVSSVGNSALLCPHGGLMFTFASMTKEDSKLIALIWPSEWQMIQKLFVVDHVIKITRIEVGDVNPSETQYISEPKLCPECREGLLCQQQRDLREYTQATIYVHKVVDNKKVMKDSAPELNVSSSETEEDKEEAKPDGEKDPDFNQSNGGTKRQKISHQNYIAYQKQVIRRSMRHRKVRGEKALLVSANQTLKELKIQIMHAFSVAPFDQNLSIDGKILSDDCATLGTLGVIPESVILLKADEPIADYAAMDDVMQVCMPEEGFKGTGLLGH
Outline: as §1

USP5 = target: T4, USP5 (UniProt P45974)
T4 sequence (whole entry): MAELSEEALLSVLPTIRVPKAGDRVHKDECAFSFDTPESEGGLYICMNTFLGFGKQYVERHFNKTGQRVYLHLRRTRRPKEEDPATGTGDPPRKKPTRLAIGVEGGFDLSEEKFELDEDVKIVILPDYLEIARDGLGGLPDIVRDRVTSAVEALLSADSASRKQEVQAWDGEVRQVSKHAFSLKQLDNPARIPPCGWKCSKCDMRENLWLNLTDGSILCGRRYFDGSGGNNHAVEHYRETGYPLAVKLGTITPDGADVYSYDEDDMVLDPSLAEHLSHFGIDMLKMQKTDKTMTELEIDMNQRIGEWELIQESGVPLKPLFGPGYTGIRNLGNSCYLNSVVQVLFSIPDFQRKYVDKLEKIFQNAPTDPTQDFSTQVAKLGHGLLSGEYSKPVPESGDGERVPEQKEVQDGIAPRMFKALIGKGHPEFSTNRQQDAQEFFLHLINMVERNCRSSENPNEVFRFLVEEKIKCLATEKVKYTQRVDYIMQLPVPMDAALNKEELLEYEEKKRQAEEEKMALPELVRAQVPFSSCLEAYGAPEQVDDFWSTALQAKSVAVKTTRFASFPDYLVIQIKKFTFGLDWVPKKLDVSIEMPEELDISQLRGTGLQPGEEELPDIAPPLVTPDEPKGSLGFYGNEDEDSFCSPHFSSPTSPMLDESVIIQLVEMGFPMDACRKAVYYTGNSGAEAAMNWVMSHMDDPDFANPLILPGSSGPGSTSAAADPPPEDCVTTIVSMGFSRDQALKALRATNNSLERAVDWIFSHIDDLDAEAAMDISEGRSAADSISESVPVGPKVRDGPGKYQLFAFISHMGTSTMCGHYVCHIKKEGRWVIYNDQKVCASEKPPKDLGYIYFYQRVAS
Outline: as §1

USP54 = USP54 (UniProt Q70EL1)
Outline: as §1

USP7 = USP7 (UniProt Q93009)
Outline: as §1

USP8 = target: T5, USP8 (UniProt P40818)
T5 sequence (whole entry): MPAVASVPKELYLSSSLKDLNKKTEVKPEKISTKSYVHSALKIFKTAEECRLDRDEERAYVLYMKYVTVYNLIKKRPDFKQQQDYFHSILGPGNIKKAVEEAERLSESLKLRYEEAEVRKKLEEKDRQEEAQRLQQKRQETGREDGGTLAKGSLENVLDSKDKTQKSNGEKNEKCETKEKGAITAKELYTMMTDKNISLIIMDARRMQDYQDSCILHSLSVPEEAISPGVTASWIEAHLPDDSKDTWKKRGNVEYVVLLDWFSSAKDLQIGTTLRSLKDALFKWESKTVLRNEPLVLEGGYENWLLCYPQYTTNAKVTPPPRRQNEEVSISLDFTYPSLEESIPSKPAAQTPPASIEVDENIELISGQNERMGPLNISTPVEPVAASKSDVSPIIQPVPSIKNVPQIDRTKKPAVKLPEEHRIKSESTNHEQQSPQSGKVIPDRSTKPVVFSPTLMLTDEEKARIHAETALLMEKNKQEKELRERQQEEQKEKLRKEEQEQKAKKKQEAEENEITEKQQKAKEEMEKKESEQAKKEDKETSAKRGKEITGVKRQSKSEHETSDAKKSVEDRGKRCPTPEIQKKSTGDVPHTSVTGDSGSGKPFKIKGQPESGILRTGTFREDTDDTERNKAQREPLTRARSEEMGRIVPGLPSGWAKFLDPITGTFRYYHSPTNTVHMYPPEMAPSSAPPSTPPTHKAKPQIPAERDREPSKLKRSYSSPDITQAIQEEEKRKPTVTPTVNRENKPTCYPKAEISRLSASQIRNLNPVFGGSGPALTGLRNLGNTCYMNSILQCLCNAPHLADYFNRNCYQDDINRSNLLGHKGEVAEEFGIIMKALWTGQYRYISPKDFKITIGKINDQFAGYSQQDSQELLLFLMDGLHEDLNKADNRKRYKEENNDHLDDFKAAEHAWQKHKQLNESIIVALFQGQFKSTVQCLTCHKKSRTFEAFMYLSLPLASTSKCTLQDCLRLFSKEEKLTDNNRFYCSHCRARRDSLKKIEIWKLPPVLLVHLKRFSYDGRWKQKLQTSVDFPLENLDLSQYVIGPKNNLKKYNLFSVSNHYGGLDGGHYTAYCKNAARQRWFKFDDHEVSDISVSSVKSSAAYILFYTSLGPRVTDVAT
Outline: as §1

Measured: log2 ratio of Biotin-Ahx-Ub-VS probe labelling

Chain of USP46 (P62068 whole entry): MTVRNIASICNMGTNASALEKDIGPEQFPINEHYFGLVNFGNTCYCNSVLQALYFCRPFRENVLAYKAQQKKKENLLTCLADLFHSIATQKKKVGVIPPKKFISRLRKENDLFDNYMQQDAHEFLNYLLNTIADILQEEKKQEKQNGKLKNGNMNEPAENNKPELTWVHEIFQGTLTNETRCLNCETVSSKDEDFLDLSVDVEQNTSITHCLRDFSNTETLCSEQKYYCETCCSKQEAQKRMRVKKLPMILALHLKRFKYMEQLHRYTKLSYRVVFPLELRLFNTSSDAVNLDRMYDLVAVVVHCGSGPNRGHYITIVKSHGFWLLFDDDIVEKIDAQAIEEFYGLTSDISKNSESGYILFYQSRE
Chain of USP54 (Q70EL1 whole entry): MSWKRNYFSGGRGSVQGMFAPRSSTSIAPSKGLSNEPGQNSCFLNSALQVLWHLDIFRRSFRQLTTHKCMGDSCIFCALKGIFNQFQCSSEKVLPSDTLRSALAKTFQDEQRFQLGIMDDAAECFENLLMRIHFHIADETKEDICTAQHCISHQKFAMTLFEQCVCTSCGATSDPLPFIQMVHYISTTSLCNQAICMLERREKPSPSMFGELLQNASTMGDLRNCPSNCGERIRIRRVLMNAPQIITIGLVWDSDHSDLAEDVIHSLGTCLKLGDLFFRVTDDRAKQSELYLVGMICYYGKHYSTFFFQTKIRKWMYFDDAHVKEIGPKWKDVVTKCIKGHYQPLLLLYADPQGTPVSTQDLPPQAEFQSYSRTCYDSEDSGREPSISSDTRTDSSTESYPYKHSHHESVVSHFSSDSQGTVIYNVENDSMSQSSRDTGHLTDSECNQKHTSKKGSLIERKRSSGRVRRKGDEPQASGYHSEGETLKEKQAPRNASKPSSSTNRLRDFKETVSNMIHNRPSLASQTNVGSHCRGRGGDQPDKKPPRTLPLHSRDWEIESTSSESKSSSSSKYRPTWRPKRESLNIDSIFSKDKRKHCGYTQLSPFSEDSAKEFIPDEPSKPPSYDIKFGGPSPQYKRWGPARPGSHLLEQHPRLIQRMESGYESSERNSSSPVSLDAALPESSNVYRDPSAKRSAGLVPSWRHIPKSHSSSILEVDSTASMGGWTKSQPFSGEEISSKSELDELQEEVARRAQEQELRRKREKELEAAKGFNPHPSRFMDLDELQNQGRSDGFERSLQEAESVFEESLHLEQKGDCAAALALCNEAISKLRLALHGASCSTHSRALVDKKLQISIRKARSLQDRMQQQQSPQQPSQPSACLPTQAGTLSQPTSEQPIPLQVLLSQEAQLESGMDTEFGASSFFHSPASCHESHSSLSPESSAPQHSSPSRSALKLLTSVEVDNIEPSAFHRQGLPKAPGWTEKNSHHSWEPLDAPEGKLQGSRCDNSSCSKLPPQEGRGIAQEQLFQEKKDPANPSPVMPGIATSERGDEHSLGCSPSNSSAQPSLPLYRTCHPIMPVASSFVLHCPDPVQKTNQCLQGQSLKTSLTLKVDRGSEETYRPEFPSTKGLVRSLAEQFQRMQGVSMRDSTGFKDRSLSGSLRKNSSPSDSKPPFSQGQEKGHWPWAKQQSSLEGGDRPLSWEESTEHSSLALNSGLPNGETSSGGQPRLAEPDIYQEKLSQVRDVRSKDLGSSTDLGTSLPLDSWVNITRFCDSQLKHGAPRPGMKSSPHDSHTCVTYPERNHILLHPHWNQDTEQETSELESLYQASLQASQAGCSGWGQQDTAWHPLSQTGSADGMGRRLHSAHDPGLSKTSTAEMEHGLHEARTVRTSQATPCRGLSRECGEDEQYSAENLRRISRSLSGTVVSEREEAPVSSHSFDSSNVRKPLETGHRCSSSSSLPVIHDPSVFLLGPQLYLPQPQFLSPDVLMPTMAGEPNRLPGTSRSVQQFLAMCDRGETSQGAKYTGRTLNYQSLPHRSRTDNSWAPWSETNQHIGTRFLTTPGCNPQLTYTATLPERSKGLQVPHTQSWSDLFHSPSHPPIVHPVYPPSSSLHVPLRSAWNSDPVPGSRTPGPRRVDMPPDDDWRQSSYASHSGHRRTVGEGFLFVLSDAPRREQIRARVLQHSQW
Chain of USP7 (Q93009 whole entry, looked up): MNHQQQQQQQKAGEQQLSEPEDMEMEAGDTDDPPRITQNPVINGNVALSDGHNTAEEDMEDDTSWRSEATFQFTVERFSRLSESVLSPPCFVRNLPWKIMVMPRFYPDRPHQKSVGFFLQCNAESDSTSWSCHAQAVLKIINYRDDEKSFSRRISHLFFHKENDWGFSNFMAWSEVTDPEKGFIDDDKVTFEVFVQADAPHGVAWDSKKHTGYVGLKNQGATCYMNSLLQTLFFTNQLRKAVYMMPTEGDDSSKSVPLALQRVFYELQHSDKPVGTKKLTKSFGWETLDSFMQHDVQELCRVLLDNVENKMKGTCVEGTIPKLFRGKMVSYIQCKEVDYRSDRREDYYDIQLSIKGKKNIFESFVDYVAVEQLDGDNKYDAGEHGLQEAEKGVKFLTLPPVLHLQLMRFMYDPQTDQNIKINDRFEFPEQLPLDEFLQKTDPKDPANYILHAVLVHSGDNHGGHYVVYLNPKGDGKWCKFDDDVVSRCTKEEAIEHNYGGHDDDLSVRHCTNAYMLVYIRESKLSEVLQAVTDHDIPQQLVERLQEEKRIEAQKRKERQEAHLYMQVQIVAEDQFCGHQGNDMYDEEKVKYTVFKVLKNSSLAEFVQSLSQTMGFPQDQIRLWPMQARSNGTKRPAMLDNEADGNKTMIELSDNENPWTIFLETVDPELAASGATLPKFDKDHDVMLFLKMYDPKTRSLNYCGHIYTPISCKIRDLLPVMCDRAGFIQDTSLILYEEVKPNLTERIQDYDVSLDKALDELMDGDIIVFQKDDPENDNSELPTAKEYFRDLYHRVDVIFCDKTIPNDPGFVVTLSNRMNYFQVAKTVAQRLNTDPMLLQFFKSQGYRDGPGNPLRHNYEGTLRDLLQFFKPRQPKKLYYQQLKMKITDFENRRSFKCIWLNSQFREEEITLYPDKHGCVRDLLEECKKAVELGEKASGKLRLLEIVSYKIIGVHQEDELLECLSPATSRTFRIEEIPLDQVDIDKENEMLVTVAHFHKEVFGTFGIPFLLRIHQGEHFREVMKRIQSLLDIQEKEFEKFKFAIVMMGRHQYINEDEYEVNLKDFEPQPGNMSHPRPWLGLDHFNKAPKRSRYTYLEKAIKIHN

O=C(CCl)Nc1cccc(C(=O)N2CCSCC2)c1
inactive: USP42 0.397 | USP46 -0.00544 | USP47 0.175 | USP48 -0.0892 | USP5 -0.171 | USP54 -0.177 | USP7 -0.299 | USP8 -0.00928
